Results filed as inconclusive are left out. Calls of active or inactive are those of the source. The call rests on the fitted dose curve; in most records, active means well fitted curve in the direction sought with a large enough effect; inconclusive means small, poorly fitted or top-dose-only effect, or another doubt; inactive means no such curve, though single readings can be large; an effect the other way counts as inactive or inconclusive.
Columns and labels:
[1] = Quantitative High-Throughput drug screen in 47 multiple myeloma cell lines against the NCATS MIPE library collection: KMS12BM_JCRB cell viability assay (AID 1918971); further: nearly all actives have a fitted effect of over 35% in size; further: potency means the concentration at half of the fitted maximal effect
How it was run: (§1)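 Viability readout: CellTiter-Glo luminescence following 5 min room-temperature incubation with reagent. Prior exposure: 48 h, 37C, humidified 5% CO2, 500 cells per well.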

[2] = Quantitative High-Throughput drug screen in 47 multiple myeloma cell lines against the NCATS MIPE library collection: MMM1_PLB cell viability assay (AID 1918976); further: potency means the concentration at half of the fitted maximal effect; nearly all actives have a fitted effect of over 35% in size
How it was run: (§2)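 MIPE 4.0 approved/investigational drugs; 500 cells/well; 48 h 37 °C humidified 5% CO2; CTG luminescence readout; DMSO = 100%, media = 0% viability.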

[3] = Quantitative High-Throughput drug screen in 47 multiple myeloma cell lines against the NCATS MIPE library collection: NCIH929_DSMZ cell viability assay (AID 1918978); further: nearly all actives have a fitted effect of over 35% in size; further: potency means the concentration at half of the fitted maximal effect
How it was run: as §2

[4] = Quantitative High-Throughput drug screen in 47 multiple myeloma cell lines against the NCATS MIPE library collection: MM1S_ATCC cell viability assay (AID 1918980); further: nearly all actives have a fitted effect of over 45% in size; further: potency means the concentration at half of the fitted maximal effect
How it was run: as §2

[5] = Quantitative High-Throughput drug screen in 47 multiple myeloma cell lines against the NCATS MIPE library collection: MM1R_ATCC cell viability assay (AID 1918981); further: nearly all actives have a fitted effect of over 35% in size; further: potency means the concentration at half of the fitted maximal effect
How it was run: as §2

[6] = Quantitative High-Throughput drug screen in 47 multiple myeloma cell lines against the NCATS MIPE library collection: LP1_DSMZ cell viability assay (AID 1918982); further: nearly all actives have a fitted effect of over 35% in size; further: potency means the concentration at half of the fitted maximal effect
How it was run: as §2

[7] = Quantitative High-Throughput drug screen in 47 multiple myeloma cell lines against the NCATS MIPE library collection: KMS28PE_JCRB cell viability assay (AID 1918983); further: nearly all actives have a fitted effect of over 35% in size; further: potency means the concentration at half of the fitted maximal effect
How it was run: as §2

[8] = Quantitative High-Throughput drug screen in 47 multiple myeloma cell lines against the NCATS MIPE library collection: OCIMY7_PLB cell viability assay (AID 1918987); conditions: OCI-MY7 myeloma viability, CellTiter-Glo ATP, 48 h; viability (% of DMSO): at 45.8 µM (top of the series); further: nearly all actives have a fitted effect of over 65% in size; further: potency means the concentration at half of the fitted maximal effect
How it was run: as §2

[9] = Quantitative High-Throughput drug screen in 47 multiple myeloma cell lines against the NCATS MIPE library collection: OCIMY5_PLB cell viability assay (AID 1918988); further: nearly all actives have a fitted effect of over 65% in size; further: potency means the concentration at half of the fitted maximal effect
How it was run: as §2

[10] = Quantitative High-Throughput drug screen in 47 multiple myeloma cell lines against the NCATS MIPE library collection: OPM1_PLB cell viability assay (AID 1918989); further: nearly all actives have a fitted effect of over 40% in size; further: potency means the concentration at half of the fitted maximal effect
How it was run: as §2

[11] = Quantitative High-Throughput drug screen in 47 multiple myeloma cell lines against the NCATS MIPE library collection: U266_ATCC cell viability assay (AID 1919864); further: nearly all actives have a fitted effect of over 35% in size; further: potency means the concentration at half of the fitted maximal effect
How it was run: as §2

[12] = Quantitative High-Throughput drug screen in 47 multiple myeloma cell lines against the NCATS MIPE library collection: OCIMY1_PLB cell viability assay (AID 1918979); further: nearly all actives have a fitted effect of over 35% in size; further: potency means the concentration at half of the fitted maximal effect;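 on viability: 100% = DMSO-only wells and 0% = cell-free media-only wells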
How it was run: as §2

[13] = Quantitative High-Throughput drug screen in 47 multiple myeloma cell lines against the NCATS MIPE library collection: L363_DSMZ cell viability assay (AID 1918984); conditions: L363 myeloma viability, CellTiter-Glo ATP luminescence, 48 h; viability (% of control): at 45.8 µM (top of the series); further: nearly all actives have a fitted effect of over 40% in size; further: potency means the concentration at half of the fitted maximal effect
How it was run: as §2

[14] = Quantitative High-Throughput drug screen in 47 multiple myeloma cell lines against the NCATS MIPE library collection: KMS12PE_JCRB cell viability assay (AID 1918972); further: nearly all actives have a fitted effect of over 30% in size; further: potency means the concentration at half of the fitted maximal effect;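 on viability: 100% = DMSO only wells and 0% = wells with media alone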
How it was run: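 Approved and investigational drugs from MIPE 4.0 were added by pin tool to 500 cells per well. After 48 hours at 37C, ATP-based CellTiter-Glo luminescence indicated remaining viability.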

[15] = Quantitative High-Throughput drug screen in 47 multiple myeloma cell lines against the NCATS MIPE library collection: KMS20_JCRB cell viability assay (AID 1918973); further: nearly all actives have a fitted effect of over 45% in size; further: potency means the concentration at half of the fitted maximal effect
How it was run: (§3)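 qHTS of the MIPE 4.0 collection: 500 myeloma cells/well, 48 h drug exposure at 37C in 5% CO2, then CellTiter-Glo for 5 min at room temperature before luminescence reading.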

[16] = Quantitative High-Throughput drug screen in 47 multiple myeloma cell lines against the NCATS MIPE library collection: KMS26_JCRB cell viability assay (AID 1918975); further: nearly all actives have a fitted effect of over 45% in size; further: potency means the concentration at half of the fitted maximal effect;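 on viability (% of DMSO): 100% = DMSO-treated wells and 0% = wells with media only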
How it was run: as §1

[17] = Quantitative High-Throughput drug screen in 47 multiple myeloma cell lines against the NCATS MIPE library collection: MOLP8_DSMZ cell viability assay (AID 1918977); further: nearly all actives have a fitted effect of over 45% in size; further: potency means the concentration at half of the fitted maximal effect;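 on viability (% of control): 100% = DMSO-only wells and 0% = media-only wells without cells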
How it was run: as §2

[18] = Quantitative High-Throughput drug screen in 47 multiple myeloma cell lines against the NCATS MIPE library collection: KMS34_JCRB cell viability assay (AID 1918985); further: nearly all actives have a fitted effect of over 40% in size; further: potency means the concentration at half of the fitted maximal effect
How it was run: as §2

[19] = Quantitative High-Throughput drug screen in 47 multiple myeloma cell lines against the NCATS MIPE library collection: KMS21BM_JCRB cell viability assay (AID 1918974); conditions: ATP luminescence, 48 h; viability: at 45.8 µM (top of the series); further: potency means the concentration at half of the fitted maximal effect
How it was run: as §3

[20] = Quantitative High-Throughput drug screen in 47 multiple myeloma cell lines against the NCATS MIPE library collection: SKMM1_PLB cell viability assay (AID 1919863); conditions: SKMM1 myeloma viability, CellTiter-Glo ATP, 48 h; viability: active compounds read low; further: nearly all actives have a fitted effect of over 35% in size
How it was run: as §2

CC(C)C[C@H](NC(=O)c1cc2ccccc2s1)C(=O)N1CCN(C(=O)[C@H](CO)NS(=O)(=O)c2ccc(Cl)cc2Cl)CC1
active: Potency [1] 18.7 µM | Potency [2] 18.7 µM | Potency [3] 26.4 µM | Potency [4] 23.5 µM | Potency [5] 18.7 µM | Potency [6] 26.4 µM | Potency [7] 23.5 µM | Potency [8] 23.5 µM | Potency [9] 20.9 µM | Potency [10] 20.9 µM | Potency [11] 23.5 µM

CC(C)C[C@@H](N)[C@H](O)C(=O)N[C@H](C(=O)N[C@H](C(=O)N[C@@H](CC(=O)O)C(=O)O)C(C)C)C(C)C
active: Potency [2] 1.66 µM | Potency [4] 23.5 µM
inactive: Potency [1] | Potency [12] | Potency [6] | Potency [7] | Potency [13] | Potency [9]

Oc1cc(O)cc(C=Cc2ccc(O)c(O)c2)c1
active: Potency [14] 18.7 µM | Potency [15] 2.96 µM | Potency [16] 23.5 µM | Potency [2] 23.5 µM | Potency [17] 18.7 µM | Potency [3] 6.62 µM | Potency [4] 26.4 µM | Potency [5] 20.9 µM | Potency [18] 11.8 µM | Potency [8] 5.26 µM | Potency [9] 20.9 µM | Potency [10] 16.6 µM

CNC(=O)c1ccc2c(C(=Nc3cccc(CN(C)C)c3)c3ccccc3)c(O)[nH]c2c1
inactive: Potency [1] | Potency [6]
active: Potency [16] 0.662 µM | Potency [3] 14.8 µM | Potency [8] 5.9 µM | Potency [10] 18.7 µM

Cc1csc(-c2nnc(Nc3ccc(Oc4ncccc4-c4ccnc(N)n4)cc3)c3ccccc23)c1
active: Potency [14] 20.9 µM | Potency [19] 18.7 µM | Potency [12] 5.26 µM | Potency [4] 18.7 µM | Potency [5] 20.9 µM | Potency [6] 20.9 µM | Potency [13] 20.9 µM

O=C(Nc1cccc2c(=O)cc(-c3nn[nH]n3)oc12)c1ccc(OCCCCc2ccccc2)cc1
inactive: Potency [17]
active: Potency [14] 20.9 µM | Potency [15] 14.8 µM | Potency [4] 23.5 µM | Potency [5] 26.4 µM

C[C@@H]1C[C@H]2[C@@H]3CCC4=CC(=O)C=C[C@]4(C)[C@@]3(F)[C@@H](O)C[C@]2(C)[C@@]1(O)C(=O)CO
inactive: Potency [14] | Potency [16] | Potency [17] | Potency [3] | Potency [12] | Potency [5] | Potency [7] | Potency [18] | Potency [8] | Potency [10] | viability [20] 118% | Potency [11]
active: Potency [15] 0.418 µM | Potency [4] 0.0264 µM | Potency [6] 0.0083 µM

COc1ccc(Cn2ccc3ccc(C(=O)NO)cc32)cc1
active: Potency [14] 16.6 µM | Potency [19] 5.9 µM | Potency [3] 18.7 µM | Potency [4] 16.6 µM | Potency [6] 16.6 µM | Potency [8] 9.35 µM
inactive: Potency [5]

COc1ccc(C=CC(=O)Nc2ccccc2C(=O)O)cc1OC
active: Potency [15] 11.8 µM | Potency [4] 11.8 µM
inactive: Potency [14] | Potency [17] | Potency [3] | Potency [12] | Potency [7] | Potency [18] | Potency [10]

CCCCC[C@H](O)C=C[C@H]1[C@H](O)CC(=O)[C@H]1CCCCCCC(=O)O
active: Potency [2] 8.33 µM | Potency [4] 3.32 µM
inactive: Potency [14] | Potency [16] | Potency [3] | Potency [12] | Potency [5] | Potency [6] | Potency [13]

COc1cc(N2CCN(C)CC2)ccc1Nc1nc(N)c(C(=O)c2c(Cl)cccc2Cl)s1
active: Potency [14] 23.5 µM | Potency [19] 10.5 µM | Potency [16] 4.18 µM | Potency [2] 8.33 µM | Potency [4] 20.9 µM | Potency [7] 14.8 µM | Potency [9] 18.7 µM | Potency [10] 20.9 µM | Potency [11] 18.7 µM
inactive: Potency [3]

CC(C)CN(C[C@H](O)[C@H](Cc1ccccc1)NC(=O)O[C@H]1CCOC1)S(=O)(=O)c1ccc(N)cc1
active: Potency [15] 16.6 µM | Potency [16] 8.33 µM | Potency [4] 16.6 µM | Potency [5] 16.6 µM | Potency [9] 2.96 µM | Potency [10] 26.4 µM
inactive: Potency [14] | Potency [17] | Potency [12] | Potency [18] | viability [20] 121%

Nc1ncnc2c1c(-c1cccc(OCc3ccccc3)c1)cn2C1CC(CN2CCC2)C1 (stereo not drawn)
active: Potency [14] 16.6 µM | Potency [15] 3.72 µM | Potency [16] 4.69 µM | Potency [2] 2.96 µM | Potency [3] 0.418 µM | Potency [4] 2.96 µM | Potency [5] 4.69 µM | Potency [7] 3.32 µM | Potency [13] 1.87 µM | Potency [8] 0.296 µM | Potency [9] 4.18 µM | Potency [10] 16.6 µM | Potency [11] 16.6 µM

COc1ccc2c(c1)CC[C@H]1[C@@H]2CC[C@]2(C)[C@@H](NCCCCCCN3C(=O)C=CC3=O)CC[C@H]12
active: Potency [11] 20.9 µM
inactive: Potency [14] | Potency [15] | Potency [3] | Potency [12] | Potency [18] | viability [20] 134%

CC=C1C2C=C(C)CC1(N)c1ccc(=O)[nH]c1C2 (stereo not drawn)
inactive: Potency [14] | Potency [15] | Potency [16] | Potency [17] | Potency [3] | Potency [12] | Potency [4] | Potency [5] | Potency [6] | Potency [13] | Potency [8] | Potency [10] | Potency [11]

Reference: PubChem BioAssay (NCATS)
